Drawing on PubChem BioAssay AID1376 (SRMLSC, 2008), this text covers inhibition for 97 compounds.

Hit rate of the full screen: of about 220,000 compounds, about 530 (0.24%) were called active. The sample as a whole holds a higher share of actives than the screen did. Results with a measured potency or affinity are listed apart. A number with no mark means an inactive call. Rule as the data show it: active = inhibition above about 13%; inconclusive = no clear call, values can overlap the other calls; inactive = below that.

Bifunctional protein GlmU (Mycobacterium tuberculosis (strain ATCC 25618 / H37Rv)), sequence (P9WMN3 whole entry, looked up): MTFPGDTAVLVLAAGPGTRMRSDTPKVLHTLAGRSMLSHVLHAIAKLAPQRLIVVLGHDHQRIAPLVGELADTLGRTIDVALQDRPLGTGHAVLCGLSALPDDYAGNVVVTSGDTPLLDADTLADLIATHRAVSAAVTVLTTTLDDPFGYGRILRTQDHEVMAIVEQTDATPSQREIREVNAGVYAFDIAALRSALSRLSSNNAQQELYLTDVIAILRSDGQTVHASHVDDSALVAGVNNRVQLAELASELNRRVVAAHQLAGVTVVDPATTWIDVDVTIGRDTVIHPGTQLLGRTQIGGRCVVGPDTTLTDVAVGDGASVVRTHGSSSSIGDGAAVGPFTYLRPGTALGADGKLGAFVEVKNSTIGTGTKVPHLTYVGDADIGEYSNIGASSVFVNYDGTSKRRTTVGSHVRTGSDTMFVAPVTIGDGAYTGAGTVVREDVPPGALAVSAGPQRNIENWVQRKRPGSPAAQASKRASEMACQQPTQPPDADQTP

This assay concerns the target Bifunctional protein GlmU (Mycobacterium tuberculosis (strain ATCC 25618 / H37Rv)) (UniProt P9WMN3). The assay is described as follows: inhibition of mycobacterial GlmU enzyme – biochemical, glucosamine-1-phosphate acetyltransferase (AID 1376).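 Also: 0% = complete reaction with vehicle and 100% = reaction without substrate.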 The following applies: M. tuberculosis GlmU acetyltransferase enzyme assay; hits give high values;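 tested at 30 µM in the primary screen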.
As to `O=C(N/N=C/c1ccc(-c2ccc([N+](=O)[O-])cc2)o1)c1cccnc1`, the inhibition is 7.58%. Take `C=CCOc1c(CNc2cccc(C(=O)O)c2)cccc1OCC`: the inhibition is 17.6% (active). As for `Cc1cc(N2CCN(Cc3nc(-c4ccc(F)cc4)oc3C)CC2)cc(C)n1`, the figure is -0.06%; as for `C=C(Cl)COc1ccc2c(C)cc(=O)oc2c1`, -5.17%; as for `O=C(Cc1ccccc1[N+](=O)[O-])NCc1ccc2c(c1)OCO2`, 14% (active). The value for `O=C(/C=C/c1ccco1)Nc1cccnc1Cl` was 0.97%; that for `COc1ccc(/C=C/C(=O)Nc2cc(C(F)(F)F)ccc2Cl)cc1OC` was -4.68%; that for `CCOC(=O)C1CCCN(CC(=O)Nc2c(F)c(F)c(F)c(F)c2F)C1` (configuration not stated) was 0.78%. As for `CCOc1ccc(N=Nc2c(=O)[nH]n3c(=O)cc(C)[nH]c23)cc1`, the figure is 17.1% (active); as for `O=[n+]1c2c(n([O-])c3c1CCC3)CCCC2`, -2.34%. In the case of `Cc1n[nH]c(=O)nc1N/N=C/c1ccc(O)c([N+](=O)[O-])c1`, the inhibition is 5.79%. For the compound `CC1=CC(=O)C(C(C)C)=C/C1=N/OS(=O)(=O)c1ccccc1`, the inhibition is 1.82%.

For the compound `O=C(c1cccc(F)c1)N1CCN(Cc2c[nH]c3ccccc23)CC1`, the inhibition was 15% (active). As for `Cc1ccc(C(=O)COC(=O)CNS(=O)(=O)c2ccccc2)cc1[N+](=O)[O-]`, the figure is -0.84%; as for `COc1cc(/C=N/NC(=O)c2cccc([N+](=O)[O-])c2)ccc1OCc1ccccc1`, 1.61%; as for `CC(C)NC1=C(Cl)C(=O)c2ccccc2C1=O`, 13.7% (active). As for `CC(C)C(=O)N1CCN(c2ccc(NC(=O)c3cccs3)cc2)CC1`, the figure is -0.11%; as for `O=C(CN(Cc1ccccc1)S(=O)(=O)c1ccccc1)N/N=C/c1ccccc1C(=O)O`, 1.89%; as for `O=[N+]([O-])c1ccc(Cl)c2c1C1C=CCC1C(c1ccccn1)N2` (configuration not stated), 3.42%.

On to `O=C(O)Cn1cc(/C=N/NC(=O)c2cc3cc(Br)ccc3o2)c2ccccc21`, for which the inhibition is -0.33%. As to `Cc1ccc(C(=O)/C=C\Nc2ccc(C)c(C)c2)cc1`, the inhibition is -4.99%. As for `O=c1cc(-c2ccc(O)cc2)oc2ccc(O)cc12`, the figure is -0.88%.

With `CC1(c2ccccc2)CC(C)(C)N2C(=O)Cc3cccc1c32` (configuration not stated), the inhibition is 2.59%.

As for `O=C1N=c2ccccc2=C1c1sc(NS(=O)(=O)Cc2ccccc2)nc1O`, the inhibition was 5.63%. Turning to `Cc1cc(C=O)c(C)n1-c1cccc(C(=O)O)c1`, the inhibition was 6.93%. Consider `Cc1c(NC(=O)c2ccc(S(=O)(=O)N(C)c3ccccc3)cc2)c(=O)n(-c2ccccc2)n1C`, for which the inhibition was -6.06%. As for `Cc1nnc(SCc2nc3sc(C(=O)O)c(C)c3c(=O)[nH]2)s1`, the inhibition was 6.77%. Regarding `COc1ccc(CCC(=O)Nc2cc(Cl)ccc2N2CCN(C)CC2)cc1`, the inhibition was -2.71%.

With `CC12CCC(C(=O)NCCc3ccccc3)(OC1=O)C2(C)C` (configuration not stated), the inhibition is 0.84%. As to `Cc1ccc2c(c1)C1C=CCC1C(C(=O)NCCCN1CCOCC1)N2` (configuration not stated), the inhibition is 3.8%. Take `CN(C)S(=O)(=O)c1ccc(C(=O)N2CCOCC2)cc1`: the inhibition is 9.61%. The value for `CSc1nsc(/C=C/Nc2ccc(C(=O)O)cc2)c1C#N` was -2.44%. The value for `COc1cc(/C=C2/SC(=Nc3ccc(O)cc3)NC2=O)ccc1O` was 35.3%; that for `CC(C)Oc1ccc(C2NC(=O)NC2=O)cc1` (configuration not stated) was 14.6% (active); that for `O=C1c2ccccc2C(=O)N1/N=C/c1ccc(O)c(O)c1O` was 10.8%.

For `COc1cc(OC)c(-c2c3cc(O)c(=O)cc-3oc3cc(O)c(O)cc23)cc1OC`, the inhibition is 8.01%.

Consider `CN1CCN(c2nc3ccccc3c(=O)n2-c2ccccc2)CC1`, for which the inhibition is 2.07%. Consider `CN(C)S(=O)(=O)c1cccc(NC(=S)N/N=C/c2cc(Br)ccc2O)c1`, for which the inhibition is -0.84%. The value for `COc1ccc(Br)cc1S(=O)(=O)N1CCOCC1` was -4.63%; that for `COc1ccc(/C=C/C(=O)NNc2cc(=O)n(C)c(=O)n2C)cc1OC` was 3.78%; that for `S=C(NCCc1ccccn1)Nc1cccc(Cl)c1` was 2.84%.

`COc1ccc(S(=O)(=O)NNC(=O)c2csc(-n3nc(C)cc3C(F)(F)F)n2)cc1OC`: the inhibition is 2.2%. With `Cc1ccc(N2CC(C(=O)NCCC(C)C)CC2=O)cc1` (configuration not stated), the inhibition is 1.29%.

For `O=C(CCN1CCCC1)c1cccs1`, the inhibition was -0.97%. The value for `O=C1CC(N2CCN(Cc3ccc(Cl)cc3)CC2)C(=O)N1CCc1ccccc1` (configuration not stated) was -4.79%. The value for `CSc1nccc(Oc2cncc(Cl)c2)n1` was 2.56%; that for `Cc1ccc(NC(=O)Cn2nnc3ccccc32)cc1` was -1.28%; that for `CCn1ncc2c(OCc3ccc(C#N)cc3)cc(C)nc21` was 13% (active). As for `CCOc1ccc(-c2cc3cc(OC)c(OC)cc3c(C)n2)cc1`, the figure is -1.9%. Consider `N#Cc1cccc(-n2nnnc2-c2ccc3c(c2)OCO3)c1`, for which the inhibition is 0.01%. As for `COc1ccc2c(c1)CCc1c(C(=O)N3CCCCCC3)noc1-2`, the figure is 0.33%; as for `Nc1nonc1C(=O)N/N=C/c1ccc(-c2ccc(Cl)c(C(=O)O)c2)o1`, 5.31%.

For `CCOc1ccc(NC(=O)Cn2sc3nc(C)cc(C)c3c2=O)cc1`, the inhibition was 14.9% (active).

In the case of `CCOc1ccc(/C=N/Nc2nc(=O)[nH]nc2C)cc1OC`, the inhibition is 2.62%. Consider `O=c1oc2ccccc2c2oc3cc(O)c(O)cc3c12`, for which the inhibition is 2.91%. Take `CCN(CC)c1ccc(N=Nc2ncn[nH]2)cc1`: the inhibition was -1.86%. With `S=c1[nH]nc(COc2ccc(Cl)cc2)o1`, the inhibition is 13.3% (active).

As for `Cc1cccc(NC(=O)CN2C(=O)N/C(=C\c3cccn3-c3cccc(C(=O)O)c3)C2=O)c1`, the inhibition was -2.01%.

In the case of `Cc1ccc(NS(=O)(=O)c2ccc(C3CCCCC3)cc2)cc1`, the inhibition was -5.89%.

In the case of `O=c1cc(CSc2nnc3ccccn23)c2c(ccc3ccccc32)o1`, the inhibition is 5.61%. As for `COC(=O)CNC(=O)C1Nc2ccccc2C2C=CCC12` (configuration not stated), the figure is 3.22%; as for `CCc1ccc(C(=O)N/N=C/c2cccc3ccccc23)nc1`, -1.08%. The value for `O=c1cc(O)c2c(=O)n(-c3ccccc3)c3ccccc3c2o1` was 0.8%; that for `O=c1[nH][nH]c2c(N=Cc3ccccc3O)ccc(F)c12` was 28.6% (active); that for `CN1CCN(C(=S)NC(=O)c2ccc(Br)cc2)CC1` was -2.25%. The value for `Cc1ccc(NC(=O)CCC(=O)OC(C(=O)c2ccc(C)c(C)c2)c2ccccc2)c(C)c1` (configuration not stated) was 1.52%; that for `O=C(CCC(=O)OC(C(=O)c1ccccc1)c1ccccc1)Nc1ccccc1` (configuration not stated) was -0.93%.

With `CCn1c(SCC(=O)OCC(=O)N2c3ccccc3NC(=O)C2(C)C)nnc1-c1ccco1`, the inhibition is 3.17%. `COC(=O)CCSC(=S)N1CCOCC1`: the inhibition was -0.58%. Regarding `CCc1nnc(NC(=O)C2CCCN(S(=O)(=O)c3ccc(OC)cc3)C2)s1` (configuration not stated), the inhibition was -3.09%. As for `O=C1NC(=O)N(c2cccc(Cl)c2)C(=O)/C1=C\c1ccc(Sc2nc3ccccc3[nH]2)o1`, the figure is 22.4%. Turning to `CC(C)NC(=O)CSc1nnc2sc3ccccc3n12`, the inhibition was 7.28%. Take `Cc1ccc(NC(=S)N/N=C2\CC3CC=CC23)c(C)c1` (configuration not stated): the inhibition was 2.83%.

Turning to `CCN(CC)S(=O)(=O)c1cc(NS(=O)(=O)c2cc(Cl)ccc2Cl)ccc1C`, the inhibition is 3.03%. With `O=C1S/C(=C\C=C\c2ccco2)C(=O)N1c1ccccc1`, the inhibition was 6.89%. The value for `N#CC(C#N)=Cc1cccn1-c1ccc(S(N)(=O)=O)cc1` was -1.86%; that for `COc1cc(-c2ccc(Nc3ccccc3C(=O)O)c(OC)c2)ccc1Nc1ccccc1C(=O)O` was 27.4% (active); that for `CC(C)N(Cc1ccccc1)C(=O)Cn1c(=O)cnc2ccccc21` was -0.29%. As for `Cc1ccc(/C=N/NC(=O)C[n+]2ccccc2)o1`, the figure is 5.08%. As for `COc1cc(NC(=O)c2cccc(COCC(F)(F)C(F)F)c2)cc(OC)c1OC`, the figure is -1.01%; as for `Cc1ccc(-c2nnn(CC(=O)N(Cc3ccco3)C(C(=O)NC(C)(C)C)c3cccs3)n2)o1` (configuration not stated), 1.32%; as for `COc1ccc(NC(=O)C(c2ccccc2)c2ccccc2)cn1`, -4.39%. With `Cc1cccc2cc(/C=N/NC(=O)[C@H]3C[C@@H]3c3ccccc3)c(Cl)nc12`, the inhibition was -1.46%.

Regarding `O=C(NCc1ccccc1)c1c(O)c2cccc3c2n(c1=O)CCC3`, the inhibition is -6.36%. As for `O=C(c1cc2cc(Cl)cc(Cl)c2oc1=O)N1CCOCC1`, the figure is -1.07%; as for `Cc1ccc(NC(=O)CN2C(=O)NC3(CCc4ccccc43)C2=O)cc1Cl` (configuration not stated), 2.43%. As for `O=C(Nc1ccccc1)c1nnsc1S(=O)(=O)c1ccc(Cl)cc1`, the inhibition was 6.59%. As for `CCC1(C)Cc2c(C#N)c(N)n(-c3ccccc3)c(=S)c2CO1` (configuration not stated), the figure is 6.07%. As to `C/C=C(/C)C(=O)Nc1cccc(C2=NOC3(C2)C[C@H](C(N)=O)N(C(=O)COc2ccc(Cl)cc2)C3)c1` (some centres not stated), the inhibition is -3.89%. As to `CC(C)CC(OC(=O)c1ccco1)C(=O)NC1CCCCC1` (configuration not stated), the inhibition is 14.8% (active). The value for `CCO[C@@H]1OC(C(=O)Nc2ccccc2)=C[C@H](c2ccc(Br)cc2)[C@H]1CCCO` was 1.98%.

As to `CC(C)Cn1c(-c2csc(C(C)C)c2)n[nH]c1=S`, the inhibition is -2.74%. The value for `CSc1ccccc1NC(=O)Nc1ccc(F)c(Cl)c1` was 15% (active). As for `O=C(C(=S)N1CCOCC1)c1c[nH]c2ccccc12`, the figure is -1.14%. As to `O=C(Nc1ccccc1N1CCOCC1)c1ccc(Cl)c(S(=O)(=O)NCc2ccco2)c1`, the inhibition was 0.84%.

With `CCOC(=O)c1nc2ccccc2nc1C`, the inhibition is 3.05%. Regarding `CCCNC(=O)c1nnsc1Sc1ccc(Cl)cc1`, the inhibition was 1.02%.

As usually defined, the inhibition is the relative decrease from the control value, in per cent.
